Measured values: the supplement of paper PMC8975748
Where a name gives a salt, the structure may show the parent alone.

System: Saccharomyces cerevisiae BY4741 SeMeCo community
Experiment: z-score of subpopulation abundance vs DMSO median, subpopulation auxotrophic for HL; higher = larger share of this subpopulation than in DMSO controls
Conditions: 10 µM; 24 h; SM minimal medium; subpopulation (auxotrophy): HL
Method: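 Fluorescent four-plasmid SeMeCo (self-establishing metabolically cooperating S. cerevisiae BY4741 community; plasmids pH-mRuby2, pL-mWasabi, pU-eCFP, pM-TagRFP657) was grown 24 h in minimal SM medium with each Selleck FDA-approved drug at 10 µM in 384-well plates. Cells were fixed and imaged by high-content confocal microscopy. For each auxotrophic subpopulation (and the prototroph), a z-score gives the deviation from the DMSO vehicle-control population median.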

Row | Compound | z-score of subpopulation abundance
1 | N[C@@H]1C[C@H]1c1ccccc1 [Tranylcypromine (2-PCPA) HCl] | -0.72
2 | Cc1cc(C(C#N)c2ccc(Cl)cc2)c(Cl)cc1NC(=O)c1cc(I)cc(I)c1O (centres undefined) [Closantel] | 0.7
3 | CC[C@H]1CN2CC[C@]3(C(=O)Nc4ccccc43)[C@@H]2C[C@@H]1/C(=C\OC)C(=O)OC [Rhynchophylline] | 0.04
4 | CN(C)[C@@H]1C(=O)C(C(N)=O)=C(O)[C@@]2(O)C(=O)C3=C(O)c4c(O)cccc4[C@@](C)(O)[C@H]3C[C@@H]12 [Tetracycline HCl] | 0.29
5 | O=C(O[C@H]1C[C@H]2CC[C@@H](C1)[N+]21CCCC1)C(O)(c1ccccc1)c1ccccc1 [Trospium chloride] | -0.4
6 | O=C(O[C@H]1C[N+]2(CCCOc3ccccc3)CCC1CC2)C(O)(c1cccs1)c1cccs1 [Aclidinium Bromide] | -1.16
7 | COc1ccc(C(CN(C)C)C2(O)CCCCC2)cc1 (centres undefined) [Venlafaxine] | -1.14
8 | Nc1nc(N)nc(NC2CC2)n1 [Cyromazine] | -0.97
9 | CN(C)C(=O)Oc1ccc[n+](C)c1 [Pyridostigmine Bromide] | 0.3
10 | O=c1cccc2n1C[C@@H]1CNC[C@H]2C1 [Cytisine] | -0.4
11 | CC(=O)OCC1=C(C(=O)O)N2C(=O)C(N)C2SC1 (centres undefined) [7-Aminocephalosporanic acid] | -0.23
12 | COc1ccc(C(CN(C)C)C2(O)CCCCC2)cc1 (centres undefined) [Venlafaxine HCl] | 1.07
13 | COc1ccc2c(c1)[C@]13CCCC[C@@H]1[C@H](C2)N(C)CC3 [Dextromethorphan hydrobromide hydrate] | -0.33
14 | C[N+](C)(C)CCCCCCCCCC[N+](C)(C)C [Decamethonium Bromide] | -0.3
15 | C[C@H]1O[C@H](O[C@H]2[C@H](O)[C@@H](O)[C@@H](O)[C@H](O)[C@@H]2O)[C@@H](N)C[C@@H]1NC(=N)C(=O)O [Kasugamycin hydrochloride] | -0.07
16 | CN(C)[C@@H]1C(=O)C(C(N)=O)=C(O)[C@@]2(O)C(=O)C3=C(O)c4c(O)cccc4[C@@](C)(O)[C@H]3[C@H](O)[C@@H]12 [Oxytetracycline (Terramycin)] | 0.77
17 | C[N+]12CCC(CC1)C(OC(=O)C(O)(c1ccccc1)c1ccccc1)C2 (centres undefined) [Clidinium Bromide] | -0.33

Row | Compound | z-score of subpopulation abundance
18 | CC(C)N(CCC(C(N)=O)(c1ccccc1)c1ccccn1)C(C)C (centres undefined) [Disopyramide] | 2.14
19 | Cc1cc(O)ccc1Cl [Chlorocresol] | -0.86
20 | CN1[C@@H]2C[C@@H](OC(=O)[C@H](CO)c3ccccc3)C[C@H]1[C@@H]1O[C@@H]12 [Scopolamine HBr trihydrate] | -0.72
21 | CCN(C)C(=O)Oc1cccc([C@H](C)N(C)C)c1 [Rivastigmine Tartrate] | 0.04
22 | CCOC(=O)Nc1ccc(NCc2ccc(F)cc2)cc1N [Retigabine] | 0.75
23 | CC[C@H]1[C@@H]2C[C@H]3[C@@H]4N(C)c5ccccc5[C@]45C[C@@H]([C@@H]2[C@H]5O)N3[C@@H]1O [Ajmaline] | -1.02
24 | COc1ccc2[nH]cc(CCN)c2c1 [5-Methoxytryptamine] | -0.31
25 | C[CH2][Hg][S]c1ccccc1C(=O)[O-].[Na+] [Thimerosal] | 11.9
26 | CC(C)=CCOc1c2occc2cc2ccc(=O)oc12 [Imperatorin] | 0.34
27 | COc1ccc2c3c([nH]c2c1)C(C)=NCC3 [Harmaline] | 1.95
28 | CCCCCCCCCCCCCCCC[n+]1ccccc1 [Cetylpyridinium Chloride] | 13.5
29 | Oc1cccc2cccnc12 [8-Hydroxyquinoline] | 0.63
30 | C=CN1CCCC1=O.II [Povidone iodine] | 2.13
31 | CN1[C@@H]2C[C@@H](OC(=O)[C@H](CO)c3ccccc3)C[C@H]1[C@@H]1O[C@@H]12 [Scopolamine HBr] | -0.91
32 | C=CC[C@]1(O)CC[C@H]2[C@@H]3CCC4=CC(=O)CCC4=C3C=C[C@@]21C [Altrenogest] | 0.59
33 | CC[C@@]1(O)C(=O)OCc2c1cc1n(c2=O)Cc2cc3ccccc3nc2-1 [Camptothecin] | -0.59
34 | Oc1cc(Cl)ccc1Oc1ccc(Cl)cc1Cl [Triclosan] | -0.78
